Data published in PubChem BioAssay (NCATS).
Unmarked numbers belong to inactive results. Results filed as inconclusive are left out. A call without a number means that no potency is given here. Calls of active or inactive are those of the source. The call rests on the fitted dose curve; in most records, active means well fitted curve in the direction sought with a large enough effect; inconclusive means small, poorly fitted or top-dose-only effect, or another doubt; inactive means no such curve, though single readings can be large; an effect the other way counts as inactive or inconclusive.

Tests used:
[1] = target: Glutathione peroxidase 1 (Homo sapiens) (UniProt P07203); assay: Primary qHTS Assay for Inhibitors of Recombinant Selenoprotein Glutathione Peroxidase 1 (GPX1) (AID 1845191); further: nearly all actives have a fitted effect of over 65% in size
Glutathione peroxidase 1 (Homo sapiens), sequence (P07203 whole entry, looked up): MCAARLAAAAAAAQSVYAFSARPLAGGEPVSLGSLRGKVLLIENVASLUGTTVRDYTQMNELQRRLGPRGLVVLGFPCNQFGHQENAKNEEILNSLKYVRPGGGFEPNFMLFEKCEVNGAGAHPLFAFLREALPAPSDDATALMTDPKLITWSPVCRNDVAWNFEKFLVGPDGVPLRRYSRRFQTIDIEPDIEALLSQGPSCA
Method in brief: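 NADPH consumption tracked by fluorescence at 340/450 nm between t=0 and t=15 min, room temperature. Final mix: 10 nM GPX1, 100 nM glutathione reductase, 1 mM GSH, 0.5 mM NADPH, 0.5 mM cumene hydroperoxide, 0.01% BSA; 30 min compound–enzyme preincubation.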

[2] = target: Phospholipid hydroperoxide glutathione peroxidase GPX4 (Homo sapiens) (UniProt P36969); assay: Primary qHTS Assay for Inhibitors of Recombinant Selenoprotein Glutathione Peroxidase 4 (GPX4) (AID 1845192); further: nearly all actives have a fitted effect of over 65% in size; on activity change, negative = inhibition: series mostly up to about 50 µM
Phospholipid hydroperoxide glutathione peroxidase GPX4 (Homo sapiens), sequence (P36969 whole entry, looked up): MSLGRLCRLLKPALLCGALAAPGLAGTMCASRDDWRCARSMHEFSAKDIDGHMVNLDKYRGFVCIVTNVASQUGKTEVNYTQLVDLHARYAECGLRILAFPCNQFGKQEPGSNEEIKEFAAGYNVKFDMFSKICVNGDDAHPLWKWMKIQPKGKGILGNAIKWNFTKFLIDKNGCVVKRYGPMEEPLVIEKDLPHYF
Method in brief: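 NADPH consumption followed by fluorescence at 340/450 nm, t=0 and after 15 min at room temperature. Reaction started with cumene hydroperoxide (0.5 mM final) after 30 min compound–GPX4 preincubation; final 200 nM GPX4, 100 nM GR, 1 mM GSH, 0.5 mM NADPH.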

[3] = target: Luciferin 4-monooxygenase (Photinus pyralis) (UniProt P08659); assay: Primary firefly luciferase (FLuc) qHTS assay for identification of artifact compounds. (AID 1845220); further: nearly all actives have a fitted effect of over 60% in size; on activity change, negative = inhibition: series mostly up to about 54 µM
Method in brief: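 FLuc 10 nM; luciferin 10 uM; ATP 10 uM; Tris-acetate pH 7.6, Mg-acetate 10 mM; 15 min RT preincubation; 5 min reaction; luminescence.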

[4] = Primary fluorescence-based thiol-reactive (MSTI) qHTS assay for identification of artifact compounds. (AID 1845221); further: nearly all actives have a fitted effect of over 65% in size; further: potency means the concentration at half of the fitted maximal effect;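 on activity change, negative = thiol reactive: series mostly up to about 54 µM; thiol-reactive compounds lower the probe fluorescence signal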
Method in brief: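 First, 4 uM MSTI in 2% DMSO/PBS pH 7.4 was dispensed; next, compounds were added; then plates sat 1 h at room temperature without light. Finally, emission at 598 nm was recorded.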

[5] = test system: Nanoluciferase (engineered Oplophorus gracilirostris luciferase); assay: Primary Nanoluciferase (NLuc) qHTS assay for identification of artifact compounds. (AID 1845222);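 further: NLuc secreted into diluted conditioned medium of S16 cells; series mostly up to about 54 µM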
Method in brief: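 NLuc from S16 cell medium (1:55) plus test compounds, 15 min, room temperature. Luminescence after Nano-Glo (1:100) addition, 5 min.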

Row | Compound | Potency [1] | Potency [2] | Potency [3] | Potency [4] | Potency [5] | activity, negative = inhibition [1] | activity change, negative = inhibition [2] | activity change, negative = inhibition [3] | activity change, negative = thiol reactive [4] | activity, negative = inhibition [5]
1 | COC(=O)/C=C/C12COC(C)(C)C1C(O)C(OC(C)=O)C1(C)C2CCC2(C)C(c3ccoc3)OC(=O)C3OC321 (stereo not given) | inactive | inactive | inactive | inactive | inactive |  |  |  |  | 
2 | CC1=CC2C(CC1OC1OC(CO)C(O)C(O)C1O)C(C)CC(=O)C2C(C)C (stereo not given) | inactive | inactive | inactive | 3.69 µM (active) | inactive |  |  |  |  | 
3 | CC1=CC2/C=C(\C)CC[C@@H](O)[C@@H](O)[C@@H]3O[C@@H]3C(=O)[C@]23C(=O)N[C@@H](CC(C)C)[C@@H]3[C@@H]1C (stereo not given in full) | inactive | inactive | inactive | inactive | inactive |  |  |  |  | 
4 | COc1cc(C(=O)NC2CCN(C)CC2)c(F)cc1Nc1ncc2c(n1)N(C1CCCC1)CC(F)(F)C(=O)N2C | inactive | inactive | inactive | inactive | inactive |  |  |  |  | 
5 | Cc1cc2c(c(=O)[nH]1)OC(C(O)CC(C)C)O2 (stereo not given) | inactive | inactive | inactive | inactive | inactive |  |  |  |  | 
6 | CC1=C(C)C(=O)OC(C(C)C2CCC3C4CC=C5CC(OC6OC(COC7OC(CO)C(O)C(O)C7O)C(O)C(O)C6O)CC(O)C5(C)C4CCC23C)C1 (stereo not given) | inactive | inactive | inactive | inactive | inactive |  |  |  |  | 
7 | CCCN1CCN(c2ccc(C(=O)NC3(C(=O)NCC#N)CCCCC3)cc2)CC1 | inactive | inactive | inactive | inactive | inactive |  |  |  |  | 
8 | CO[C@H]1/C=C/C=C/C=C/C[C@H](OC(=O)[C@@H](C)NC(=O)C2CCCCC2)[C@H](C)[C@@H](O)/C(C)=C/CCc2cc(O)cc(c2)NC(=O)C1 | inactive | inactive | inactive | 5.61 µM (active) | inactive |  |  |  |  | 
9 | COCCN1CCN(Cc2ccc(-c3n[nH]c4c3C(=O)c3c(NC(=O)NN5CCOCC5)cccc3-4)cc2)CC1 | inactive | inactive | inactive | inactive | inactive |  |  |  |  | 
10 | COc1ccc([C@@H]2OC[C@H]3[C@@H]2CO[C@@H]3c2ccc(OC3OC(CO)C(O)C(O)C3O)c(OC)c2)cc1OC (stereo not given in full) | inactive | inactive | inactive | 8.22 µM (active) | inactive |  |  |  |  | 
11 | OC[C@H]1O[C@@H](O[C@H]2[C@H](OCCc3ccccc3)O[C@H](CO)[C@@H](O)[C@@H]2O)[C@H](O)[C@@H](O)[C@@H]1O | inactive | inactive | inactive | 10.3 µM (active) | inactive |  |  |  |  | 
12 | C/C=C/C=C/[C@@H]1O[C@](O)([C@H](CC)C(=O)NC/C=C/C=C(\C)[C@@H](OC)[C@@H](C)C2OC(/C=C/C=C/C=C(\C)C(=O)c3c(O)cc[nH]c3=O)[C@H](O)[C@@H]2O)[C@H](O)[C@H](O)C1(C)C (stereo not given in full) | inactive | inactive | inactive | inactive | inactive |  |  |  |  | 
13 | CS(=O)(=O)c1ccc([C@H](CC2CCCC2)C(=O)Nc2nccs2)cc1 | inactive | inactive | inactive | inactive | inactive |  |  |  |  | 
14 | CCN1CCN(Cc2ccc(Nc3ncc(F)c(-c4cc(F)c5nc(C)n(C(C)C)c5c4)n3)nc2)CC1 | inactive | inactive | inactive | inactive | inactive |  |  |  |  | 
15 | CC1OC(OC2CCC3(C)C(CCC4(C)C3CC=C3C5CC(C)(C)CCC5(C(=O)OC5OC(CO)C(O)C(O)C5O)CCC34C(=O)O)C2(C)C)C(O)C(O)C1O (stereo not given) | inactive | inactive | inactive | inactive | inactive |  |  |  |  | 
16 | CC(C)S(=O)(=O)N[C@H]1CCOC[C@@H]1c1ccc(-c2ccc(C#N)s2)cc1 | inactive | inactive | inactive | inactive | inactive |  |  |  |  | 
17 | C[C@@H]1O[C@@H](O[C@H]2[C@H](O)[C@@H](O)[C@H](OC[C@H]3O[C@@H](OC(=O)[C@]45CCC(C)(C)C[C@H]4C4=CCC6[C@@]7(C)CC[C@H](O[C@@H]8OC[C@H](O)[C@H](O[C@@H]9O[C@H](CO)[C@@H](O)[C@H](O)[C@H]9O)[C@H]8O)[C@@](C)(CO)C7CC[C@@]6(C)[C@]4(C)CC5)[C@H](O)[C@@H](O)[C@@H]3O)O[C@@H]2CO)[C@H](O)[C@H](O)[C@H]1O (stereo not given in full) |  |  |  |  |  | -7.31% [at 9.52 µM] | -3.72% [at 9.73 µM] | 2.93% [at 11.6 µM] | 205% [at 11.5 µM] | 3.4% [at 11.6 µM]
18 | COc1cccc(Nc2ncnn3ccc(CN4CC[C@@H](N)[C@H](O)C4)c23)c1 | inactive | inactive | inactive | inactive | inactive |  |  |  |  | 
19 | CC1OC(OC2C(O)C(OC3CCC4(C)C(CCC5(C)C4CC=C4C6CC(C)(COC7OC(CO)C(O)C(O)C7O)CC(O)C6(C)CCC45C)C3(C)C)OC(C(=O)O)C2O)C(O)C(O)C1OC1OCC(O)C(O)C1O (stereo not given) | inactive | inactive |  |  |  |  |  | 0.0325% [at 11.6 µM] | 24.3% [at 11.5 µM] | -3.08% [at 11.6 µM]
